Source: PubChem BioAssay (EPA / NIEHS)
Active and inactive are the calls of the source. The calls were made as follows: active = hit-call score of the fitted dose curve at least 0.9, where 1 is the maximum; inactive = score below 0.9.

Each compound was assayed on CD38, CD38 (gene 952) (assay: BSK_SAg_CD38: BioMAP Diversity Plus: SAg Assay for CD38 Biomarker Activity (AID 2283087)). Conditions: primary human HUVEC with PBMC; actives raise or lower the signal.
Experimental: BSK_SAg is a cell-based, multiplexed-readout assay that uses umbilical vein endothelium and peripheral blood mononuclear cells, a human vascular primary cell co-culture, with measurements taken at 24 hours after chemical dosing in a 96-well plate.BSK_SAg_CD38 is one of 10 assay component(s) measured or calculated from the BSK_SAg assay. It is designed to make measurements of enzyme-linked immunosorbent assay, a form of binding reporter, as detected with fluorescence intensity signals by Enzyme-linked immunosorbent assay technology.Data from the assay component BSK_SAg_CD38 was analyzed into 1 assay endpoint. This assay endpoint, BSK_SAg_CD38, was analyzed with bidirectional fitting relative to DMSO as the negative control and baseline of activity. Using a type of binding reporter, gain or loss-of-signal activity can be used to understand changes in the signaling as they relate to the gene CD38. Furthermore, this assay endpoint can be referred to as a primary readout, because this assay has produced multiple assay endpoints where this one serves a signaling function. To generalize the intended target to other relatable targets, this assay endpoint is annotated to the cytokine intended target family, where the subfamily is other cytokine.
The levels of cell surface (or secreted, indicated by the prefix "s") biomarker endpoints were measured by ELISA. Overt cytotoxicity to cells in confluent adherent cultures (all systems other than the BT system) was assessed by measuring total protein levels using sulforhodamine B (SRB) staining in parallel cultures at the time of biomarker measurements, indicated as SRB endpoints. For proliferation assays for adherent cell types, individual cell types are cultured at sub-confluence and relative cell numbers quantified by SRB staining at time points optimized for each system (48 h: 3C and CASM3C systems; 72 h: BT and HDF3CGF systems; 96 h: SAg system). SRB was performed by staining cells with 0.1% SRB after fixation with 10% TCA and reading wells at 560 nm.Viability and proliferation of PBMC (T cells) was quantified by Alamar Blue reduction for the SAg and BT systems. For PBMC viability (referred to as PBMC Cytotoxicity within the assay endpoint names), cells were plated (75,000/well in a 96-well plate) and then chemical samples added for 1 h before addition of activators, SEB and TSST-1 (20 ng/mL final concentration each). Cells were incubated for 90 h. Then, Alamar Blue (20 uL/well) (Invitrogen, Cat DAL1100) was added for 6 h, and the plates were read with a fluorescence microplate reader at 546/580 nm (excitation/emission). For PBMC proliferation, cells were plated and activated as above but incubated for only 16 h prior to addition of Alamar Blue. Plates were read after 6 h.
In the case of `CC=Cc1ccc(OCC)c(O)c1`, the outcome is reported as “inactive”. For `CC(C)(C)CC(C)(C)c1ccc(OCCOCC[N+](C)(C)Cc2ccccc2)cc1`, the AC50 was 5 µM (active). With `CCCCCC(C=O)=Cc1ccccc1` the outcome was “inactive”. With `COc1cc(Cl)c(OC)cc1N` the outcome was “inactive”. `CCCCCCCCCCCCCCCC(=O)OC/C=C(C)/C=C/C=C(C)/C=C/C1=C(C)CCCC1(C)C` was tested, and the AC50 was 3.97 µM (active). For `Clc1cc(Cl)c(-c2c(Cl)c(Cl)cc(Cl)c2Cl)cc1Cl`, the AC50 was 15.6 µM (active). With `c1ccc(Oc2ccccc2)cc1` the outcome was “inactive”. `CC1(C)CCC[C@]2(C)[C@H]3CCO[C@]3(C)CC[C@@H]12` was tested, and the outcome was “inactive”. `O=CN1CCOCC1` was tested, and the outcome was “inactive”. For `C=C(C)C(=O)OCC(CC)(COC(=O)C(=C)C)COC(=O)C(=C)C`, the outcome was “inactive”. With `COc1ccc(CCN2CCC(Nc3nc4ccccc4n3Cc3ccc(F)cc3)CC2)cc1` the AC50 was 5 µM (active). `CCCCN(CCCC)C(=O)N(CCCC)CCCC` was tested, and the outcome was “inactive”. With `CCOC(=O)C(C#N)=C(c1ccccc1)c1ccccc1` the outcome was “inactive”. In the case of `CN(C)C(=S)SC(=S)N(C)C`, the AC50 is reported as 26.7 µM (active). For `CS(=O)(=O)c1ccc(C2=C(c3ccccc3)C(=O)OC2)cc1`, the outcome was “inactive”. `Oc1c(Cl)cc(Cl)c(Cl)c1Cc1c(O)c(Cl)cc(Cl)c1Cl` was tested, and the AC50 was 2.31 µM (active). `C=C(C)C(=O)OCCOCCOCCOC(=O)C(=C)C` was tested, and the outcome was “inactive”. With `COc1ccc(OC)c(N=Nc2c(O)ccc3ccccc23)c1` the AC50 was 20 µM (active). In the case of `c1ccc(CCc2ccccc2)cc1`, the AC50 is reported as 30.2 µM (active). With `C[C@@H]1CCN(C(=O)[C@H](CCCN=C(N)N)NS(=O)(=O)c2cccc3c2NC[C@H](C)C3)[C@@H](C(=O)O)C1` the outcome was “inactive”. In the case of `C=CC(C)(O)CCC=C(C)C` (stereo not given), the outcome is reported as “inactive”. With `CN(C)C(=O)Nc1ccc(Oc2ccc(Cl)cc2)cc1` the outcome was “inactive”. In the case of `CC1(C)C2=CCCC(C)(C)[C@]23CC[C@H]1C3`, the outcome is reported as “inactive”. `CCC(C)c1cc([N+](=O)[O-])cc([N+](=O)[O-])c1OC(=O)OC(C)C` (stereo not given) was tested, and the AC50 was 10.8 µM (active). With `CC(=O)c1c(C)c([N+](=O)[O-])c(C(C)(C)C)c([N+](=O)[O-])c1C` the outcome was “inactive”. With `Cc1cc(CCC(=O)OCCOCCOCCOC(=O)CCc2cc(C)c(O)c(C(C)(C)C)c2)cc(C(C)(C)C)c1O` the outcome was “inactive”. In the case of `C1=CC2C3C=CC(C3)C2C1` (stereo not given), the outcome is reported as “inactive”. `CN(c1nccc(=O)[nH]1)C1CCN(c2nc3ccccc3n2Cc2ccc(F)cc2)CC1` was tested, and the outcome was “inactive”. In the case of `CCN(CC)C(=O)N(CC)CC`, the outcome is reported as “inactive”. `O=C(Nc1ccc2c(O)c(N=Nc3ccc(N=Nc4ccc(S(=O)(=O)O)cc4)cc3)c(S(=O)(=O)O)cc2c1)c1ccccc1` was tested, and the outcome was “inactive”. `CCCCOC(=O)CCCCCCCC(=O)OCCCC` was tested, and the outcome was “inactive”. In the case of `O=C1OC[C@H](Cc2cccc(O)c2)[C@H]1Cc1cccc(O)c1`, the outcome is reported as “inactive”. In the case of `CSCCC=O`, the outcome is reported as “inactive”. `O=C1c2ccccc2C(=O)c2c(O)ccc(O)c21` was tested, and the AC50 was 13.1 µM (active). With `CC(=O)Nc1ccc(C(=O)CCl)cc1` the AC50 was 3.84 µM (active). With `CS(=O)(=O)OCCCCOS(C)(=O)=O` the outcome was “inactive”. In the case of `C=C(C)C(=O)OCCOCCOCCOCCOC(=O)C(=C)C`, the outcome is reported as “inactive”. In the case of `O=C1OC2(c3ccccc31)c1ccc(O)c(Br)c1Oc1c2ccc(O)c1Br`, the AC50 is reported as 20 µM (active). For `CC(C=O)Cc1ccc(C(C)(C)C)cc1` (stereo not given), the outcome was “inactive”. With `CCCCCCC(CO)CCCC` (stereo not given) the outcome was “inactive”.
